# Laboratory results published in PubChem BioAssay (Tox21).
# Inconclusive results are not listed. A call without a number means that no potency is given here. The source made the active and inactive calls. Calls come from the whole dose curve; as a rule, active = well fitted cell-killing curve with a large enough effect in the repeat runs; inconclusive = weak or mixed curves, or effect the other way; inactive = no such curve, though single readings can be large or run the other way.
# Test: qHTS assay to identify small molecule agonists of the estrogen receptor alpha (ER-alpha) signaling pathway in the presence of an antagonist - cell viability counter screen (AID 1259386);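 note: cells exposed to compounds for 22 h at 37 °C before the viability read; nearly all actives have a fitted effect of over 30% in size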
# Conditions: VM7Luc4E2 viability, CellTiter-Fluor fluorescence, 22 h; series mostly up to 92.4 µM
# Description: National Center for Advancing Translational Sciences [NCATS]
# NIH Chemical Genomics Center [NCGC]
# U.S. Environmental Protection Agency [EPA]
# National Institutes of Environmental Health Sciences [NIEHS]
# National Toxicology Program [NTP]
# U.S. Food and Drug Administration [FDA]
# Estrogen receptor (ER), a member of nuclear hormone receptor plays an important role in development, metabolic homeostasis and reproduction. Two subtypes of ER, ER-alpha and ER-beta, have similar expression patterns with some uniqueness in both types. Endocrine disrupting chemicals (EDCs) and their interactions with steroid hormone receptors like ER causes disruption of normal endocrine function. Therefore, it is important to understand the effect of environmental chemicals in ER signaling pathway. For identifying ER agonists, VM7Luc4E2 cell line has been used in the current assay.
# VM7Luc4E2 cell line (provided by Denison MS, University of California) endogenously expresses full-length ER-alpha and is stably transfected with a plasmid containing four estrogen responsive elements (ERE) upstream of a luciferase reporter gene. This current screening for measuring luciferase reporter gene activity using VM7Luc4E2 cells against Tox21 10K library collection is a confirmation study on agonist mode screening in presence of ER-antagonist (ICI-182,780) at 10.0nM final concentration. The cytotoxicity of the compounds was tested in parallel by measuring the cell viability using CellTiter-Fluor assay system (Promega, Madison, WI) in the same wells.
# Tox21 Assay Protocol Summary:
# VM7Luc4E2 cells were cultured in phenol red free assay medium containing 10% charcoal stripped FBS for 5 days prior to the assay. The cells were dispensed at 4,000 cells in 4uL of assay medium per well into white wall/solid-bottom 1536-well plates (Corning Life Sciences, Corning, NY) using a Multidrop Combi (Thermo Fisher Scientific Inc., Waltham, MA) dispenser. After the assay plates were incubated at 37C and 5% CO2 for 24hr, 1uL of 10.0nM (final concentration) ICI-182,780 or assay buffer was added using two separate tips of Flying Reagent Dispenser (FRD, Aurora Discovery, San Diego, CA). Then 23nL of compounds dissolved in DMSO at 15 concentrations and positive controls or DMSO only was transferred to the assay plates by a Pintool station (Wako, San Diego, CA). The assay plates were incubated at 37C and 5% CO2 for 22hr. After 21hr incubation at 37C, 1uL/well CellTiter-Fluor reagent (Promega Corporation, Madison, WI) was added to each well using FRD and after 1hr incubation at 37C and 5% CO2, the fluorescence signal was measured on ViewLux plate reader (PerkinElmer, Shelton, CT).
# Potency is the fitted concentration of half-maximal effect.
row,Structure (SMILES),Potency
1,CCCCCCCCCCOCC(O)CN (stereo not given),inactive
2,C[Si](C)(C)Cl,inactive
3,CCN(CC)CCOc1ccc(C(O)(Cc2ccc(Cl)cc2)c2ccc(C)cc2)cc1 (stereo not given),inactive
4,CCc1ccc(C)nc1,inactive
5,O=C1OC(=O)c2cccc3cccc1c23,inactive
6,CCCCCCCC/C=C\CCCCCCCC(=O)OCCOC(=O)CCCCCCC/C=C\CCCCCCCC,inactive
7,C(=C/c1ccccc1)/c1ccccc1,inactive
8,Clc1ccc(C(c2ccccc2Cl)C(Cl)Cl)cc1 (stereo not given),inactive
9,CCOCN(C(=O)CS(=O)(=O)O)c1c(C)cccc1CC,inactive
10,CCC(C)(C)c1cc(O)c(C(C)(C)CC)cc1O,inactive
11,CCN(CC)CCSC(=O)C(c1ccccc1)c1ccccc1,inactive
12,CCCCCCCCCCCCCCCC,inactive
13,CO[C@H]1C=CO[C@@]2(C)Oc3c(C)c(O)c4c(O)c(cc(O)c4c3C2=O)NC(=O)/C(C)=C\C=C/[C@H](C)[C@H](O)[C@@H](C)[C@@H](O)[C@@H](C)[C@H](OC(C)=O)[C@@H]1C,38.8 µM (active)
14,CCOC(/C=C(\C)CCC=C(C)C)OCC,inactive
15,Nc1ncnc2c1ncn2[C@@H]1O[C@H](COP(=O)(O)O)[C@@H](O)[C@H]1O,inactive
16,Cc1cc(Nc2ccc(O)cc2)ccc1N,30.5 µM (active)
17,CC(C(O)c1ccccc1)N(C)CCOC(c1ccccc1)c1ccccc1 (stereo not given),inactive
18,CCCCOCC,inactive
19,OCCC(O)CO (stereo not given),inactive
20,Brc1ccccn1,inactive

row,Structure (SMILES),Potency
1,O=C(O)CCn1c2c(c3ccccc31)C[C@H](NS(=O)(=O)c1ccc(F)cc1)CC2,inactive
2,CC(C)c1cccc(C(C)C)c1N1C(=O)c2ccc(O)cc2C1=O,inactive
3,Clc1ccc(C(Cn2ccnc2)OCc2c(Cl)cccc2Cl)c(Cl)c1 (stereo not given),inactive
4,CCCCCCCC/C=C\CCCCCCCC(=O)N(C)CC(=O)O,inactive
5,CCC(C)c1ccccc1 (stereo not given),inactive
6,O=C1c2c(O)ccc([N+](=O)[O-])c2C(=O)c2c([N+](=O)[O-])ccc(O)c21,24.1 µM (active)
7,CCOC(=O)N1CCC(=C2c3ccc(Cl)cc3CCc3cccnc32)CC1,inactive
8,CC(O)C#CC(C)O (stereo not given),inactive
9,CCN(CC)c1cccc(C)c1,inactive
10,CCOC(=O)CN,inactive
11,O=C1C=CC(=O)N1c1ccccc1,68.6 µM (active)
12,CN(Cc1cc(Br)cc(Br)c1N)C1CCCCC1,inactive
13,Oc1ccc(-c2ccccc2)c(Cl)c1,inactive
14,c1ccc(Sc2ccccc2)cc1,inactive
15,CC(C)=CCCC(C)CCOC(=O)C(C)C (stereo not given),inactive
16,CCc1cccc(CC)c1N(COC)C(=O)CS(=O)(=O)O,inactive
17,CC(=O)Nc1ccc(O)cc1,inactive
18,CCCCCCCC(=O)OCC,inactive
19,c1ccc(Nc2cccc3ccccc23)cc1,inactive
20,C=CC(=O)OCCOCC(CC)(COCCOC(=O)C=C)COCCOC(=O)C=C,35.8 µM (active)
